AID inh: inhibitors of human activation induced cytidine deaminase; hit rate 0.32% among 91,000; AID deamination FRET fluorescence, UDG-coupled, 4 h; Q9GZX7; Potency, µM (titrated, usually from 115 µM), hits mostly inhibitors; also: nearly all actives have a fitted effect of over 25% in size
Target sequence (Q9GZX7 whole entry, looked up): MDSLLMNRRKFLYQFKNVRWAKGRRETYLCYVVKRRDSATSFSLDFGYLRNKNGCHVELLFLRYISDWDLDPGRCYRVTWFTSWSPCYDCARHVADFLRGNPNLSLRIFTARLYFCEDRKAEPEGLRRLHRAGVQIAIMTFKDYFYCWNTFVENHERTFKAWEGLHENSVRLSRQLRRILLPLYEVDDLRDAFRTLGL
UDG counter: blocks uracil-DNA glycosylase in AID counter-screen | hit rate 0.14% among 91,000 | FRET deamination/UDG coupled assay, UDG read, 4 h | Potency, µM (top dose mostly 115 µM), for inactives: at the top dose activity change, negative = inhibition, hits mostly inhibitors | AID 1347430; also: nearly all actives have a fitted effect of over 65% in size
The depositor's hits bear a star; i = inactive; ? = inconclusive; [ ] = dose if it differs, or a comment. An excerpt weighted towards active compounds, which were near 0.47% of everything screened. Calls follow the shape of the dose curve; as a rule, active = well fitted curve in the direction sought with a large enough effect; inconclusive = small, poorly fitted or top-dose-only effect, or another doubt; inactive = no such curve, though single readings can be large; an effect the other way counts as inactive or inconclusive. % is scaled to controls: 0 for no effect and ±100 for the full control effect; potency is read from the fitted curve at half-maximal effect.

SMILES	AID inh	UDG counter
NNc1ccccc1Br	i	-5.1%
S=C(NCc1ccccc1)N/N=C/c1cccc(OCCOc2ccc(Br)cc2)c1	i	-5.8%
COc1ccc(NC(=O)CC2Nc3ccccc3NC2=O)cc1 (stereo not given)	i	-7.9%
CCCCCCCCOC(=O)Nc1ccc(C)cc1	i	-1.8%
CCOC(=O)c1sc(NC(=O)Nc2cccc(Cl)c2)nc1C	i	-1.6%
COc1ccc(OC)c(C2C(C(=O)Nc3ccc(C)cc3C)=C(C)Nc3c(C(=O)Nc4ccc(F)cc4)cnn32)c1 (stereo not given)	?	-9.1%
COc1ccccc1C(=O)Nc1nc2nc(C)c(Cc3ccccc3)c(=O)n2[nH]1	35.5µM*	-1.4%
O=C(CC1N=C2c3ccccc3N=C(SCc3ccc(Cl)cc3)N2C1=O)NC1CCCCC1 (stereo not given)	i	26.2%
COc1cccc(-c2nn(C)c3sc(C(=O)NCc4ccc(C)cc4)cc23)c1	?	89.1µM*
Cc1cc2c(C(C)C)c(O)c(O)c(C=O)c2c(O)c1-c1c(C)cc2c(C(C)C)c(O)c(O)c(C=O)c2c1O	79.4µM*	-3.9%
COc1ccc(C(=O)NCC(C)O)cc1 (stereo not given)	i	-2.3%
O=C(c1ccc2c(Cl)c3c(nc2c1)CCCC3)N1CCN(c2ccc(Cl)cc2)CC1	i	0.6%
CCN(C(=O)c1cc2c(=O)n3cccc(C)c3nc2s1)c1ccc(C)c(C)c1	?	-2.3%[57.5 µM]
CNC12CC3CC(CC(S)(C3)C1)C2	i	1.1%
CCn1cc(C(=O)OCC(=O)Nc2cccc(C(C)=O)c2)c(=O)c2ccc(C)nc21	44.7µM*	-34.1%
CCCOC(=O)c1cccc(Nc2nc(C(=O)OCC)nc3ccccc23)c1	i	89.1µM*
Cc1ccn2c(Nc3ccccc3)c(-c3c[nH]c4ccccc34)nc2c1	i	5.8%
CCOCCCNC(=O)c1cc2c(-c3ccc(OC)c(OC)c3)nn(C)c2s1	i	0.1%
COc1cc(/C=C(/C#N)c2ccccn2)cc(Cl)c1OC(F)F	i	8.2%
Cc1cc(C)c(/C=C/C(=O)Nc2sccc2C#N)cc1C	i	1.3%
Cc1ccc(-n2ncc(C(=O)NCCc3ccccc3)c2C2CCN(C(=O)OC(C)(C)C)CC2)c(C)c1	25.1µM*	-20.9%
CCCCC(CC)C(=O)Nc1c(F)c(F)c(F)c(F)c1F (stereo not given)	i	2.5%
COc1ccc(OC)c(C2C(C(=O)Nc3ccccc3OC)=C(C)Nc3c(C(=O)Nc4ccc(F)cc4)cnn32)c1 (stereo not given)	17.8µM*	-15.1%
O=C(c1ccc2c(Cl)c3c(nc2c1)CCCC3)N1CCN(c2cccc(C(F)(F)F)c2)CC1	i	1.0%
O=C(NCC(c1cccnc1)N1CCc2ccccc21)c1ccc(Cl)cc1 (stereo not given)	?	-11.5%
SMILES	AID inh	UDG counter
Cc1ccccc1-c1noc(CSc2nnc(-c3ccncc3)n2-c2ccc(F)cc2)n1	i	?
O=C1c2ccccc2C(=O)C1(c1ccccc1)N1CCN(c2cccc(Cl)c2)CC1	i	-7.6%
COc1ccc(-c2nn(C)c3sc(C(=O)N4CCN(c5ccccc5F)CC4)cc23)cc1OC	?	89.1µM*
O=C(Nc1ccc(-c2nc3ccccc3o2)cc1)c1cccc(F)c1	i	-2.9%
CC(C)(C)OC(=O)N1CCC(c2c(C(=O)NCCc3ccccc3)cnn2-c2ccc(F)cc2F)CC1	?	50.8%
CCc1cccc(NC(=O)C2CCN(S(=O)(=O)c3cccc(-c4noc(C)n4)c3)CC2)c1	i	79.4µM*
Cc1ccc(Cl)cc1NC(=O)Nc1cn(CC(C)C)c(=O)c2ccccc12	79.4µM*	0.4%
COc1ccccc1C(=O)Oc1c(Sc2ccccc2)c(C)nn1-c1ccccc1	44.7µM*	?
CC(=O)N1N=C(c2c(-c3ccccc3)c3cc(Cl)ccc3n(C)c2=O)CC1c1cccs1 (stereo not given)	44.7µM*	-17.8%
Cc1cccc(CN2CCC(CNc3ncnc4onc(-c5ccc(Cl)cc5)c34)CC2)c1	20µM*	-22.2%
CCC(=O)Oc1c(Sc2ccc(Cl)cc2)c(C)nn1C(C)(C)C	i	79.4µM*
CC(=O)N1N=C(c2ccc(C)cc2)CC1c1cn(-c2ccccc2)nc1-c1cccs1 (stereo not given)	i	-6.0%
CCOc1ccc(NC(=O)CC2Nc3cccc4cccc(c34)NC2=O)cc1 (stereo not given)	50.1µM*	?
Cc1nc2nc(NC(=O)c3ccc(C(C)(C)C)cc3)[nH]n2c(=O)c1Cc1ccccc1	?	0.0%
COc1ccc(Cl)cc1NC(=O)CSC1=Nc2ccccc2C2=NC(CC(=O)NC3CCCCC3)C(=O)N12 (stereo not given)	31.6µM*	11.2%
Cc1cccc(N2N=C(C(=O)Nc3ccc(S(=O)(=O)N4CCCCCC4)cc3)CCC2=O)c1	i	-3.5%
CC(=O)N1CCc2c(sc3c2c(=O)n(-c2ccccc2Cl)c(=O)n3Cc2cccc(C)c2)C1	35.5µM*	?
COc1ccc(N(C(=O)c2ccccc2C)S(=O)(=O)c2ccc(C)cc2)cc1	?	79.4µM*
Cc1ccc(-c2csc(Nc3ccc(S(=O)(=O)Nc4nc(C)cc(C)n4)cc3)n2)cc1	i	?
COc1ccc(CC(=O)Nc2ccc3nc(Nc4cccc(Cl)c4)cc(C)c3c2)cc1	i	-10.0%
COc1ccc(-c2noc(CSc3nnc(-c4ccncc4)n3-c3cccc(C)c3)n2)cc1OC	?	79.4µM*
O=C(COc1ccccc1F)Nc1nc(-c2ccc(S(=O)(=O)N3CCOCC3)cc2)cs1	i	7.5%
COc1cccc(C2CC(=O)Nc3nc(N)sc32)c1OCC(C)C (stereo not given)	39.8µM*	-13.4%
C=C(Cl)COC(=O)c1ccc2c(c1)NC(=O)C(C)S2 (stereo not given)	i	-14.2%
CC(C)(C)C1CCc2nc(SCC(N)=O)c(C#N)c(C(F)(F)F)c2C1 (stereo not given)	?	79.4µM*
SMILES	AID inh	UDG counter
COc1ccc(C(=O)NCC(c2cccnc2)N2CCc3ccccc32)cc1 (stereo not given)	100µM*	-14.6%
COc1ccc(NC(=O)Nc2cn(CC(C)C)c(=O)c3ccccc23)c(OC)c1	i	-18.3%
Cc1nc(-c2cccc(S(=O)(=O)N3CCC(C(=O)NCc4ccccc4Cl)CC3)c2)no1	i	?
O=C(Nc1ccccc1)c1cccc(CSc2cccc[n+]2[O-])c1	i	-4.9%
Cc1cccc(N2CCN(C(=O)c3c4c(nc5ccccc35)C(=O)N(C3CCCCC3)C4)CC2)c1C	28.2µM*	0.0%
CCOc1ccc(-n2c(SCc3nc(-c4ccc(OC)cc4)no3)nnc2-c2ccncc2)cc1	?	79.4µM*
COc1ccccc1-n1c(SCC(N)=O)nc2c(c1=O)C1(CCCCC1)Cc1ccccc1-2	i	-11.0%
CCOC(=O)c1cccc(Nc2nc(C(=O)OCC)nc3ccccc23)c1	i	6.9%
O=C(O)CCCCCCCC(=O)O	i	7.1%
Cc1cccc(N(C)S(=O)(=O)c2cc(-c3cnc(C4CC4)o3)ccc2C)c1	?	79.4µM*
COC(=O)c1ccccc1S(=O)(=O)N1CCC(C(=O)NCCc2ccccn2)CC1	i	1.0%
COc1ccccc1N1CCN(C(=O)c2cc3c(-c4ccccc4F)nn(C)c3s2)CC1	?	-13.4%
O=C(NCc1cccs1)c1ccc2c(=O)n3nc(Nc4ccccc4)sc3nc2c1	i	0.1%
